Consider 40 compounds from PubChem BioAssay (NCATS).

The structures appear in SMILES notation. Results filed as inconclusive are left out. Calls of active or inactive are those of the source. Calls come from the whole dose curve; as a rule, active = well fitted cell-killing curve with a large enough effect; inconclusive = small, poorly fitted or top-dose-only effect, or effect the other way; inactive = no such curve, though single readings can be large or run the other way.
Potency is the fitted concentration of half-maximal effect.

The assay in a line: Quantitative High-Throughput drug screen in 47 multiple myeloma cell lines against the NCATS MIPE library collection: OCIMY5_PLB cell viability assay (AID 1918988). Note: nearly all actives have a fitted effect of over 65% in size. The settings on record: OCI-MY5 myeloma viability, ATP luminescence, 48 h; series mostly up to 45.8 µM; viability, % of control: at the top concentration. The source says: PI: Beverly A. Mock Ph.D.
Laboratory of Cancer Biology and Genetics,
Center for Cancer Research, National Cancer Institute,
National Institute of Health, Bethesda, Maryland
Drug resistance and disease progression are common in multiple myeloma (MM) patients, underscoring the need for new therapeutic combinations. […] We hypothesized that effective combinations would reduce MYC expression and enhance p16 activity. […] These preclinical data identify potentially useful drug combinations for evaluation in drug-resistant MM and reveal potential mechanisms of combined drug sensitivity.
Described herein is the primary MIPE qHTS used to cherrypick compounds. Validated compounds were then further tested for potential synergistic activiy.
[1] Peat TJ, Gaikwad SM, Dubois W, Gyabaah-Kessie N, Zhang S, Gorjifard S, Phyo Z, Andres M, Hughitt VK, Simpson RM, Miller MA, Girvin AT, Taylor A, Williams D, D'Antonio N, Zhang Y, Rajagopalan A, Flietner E, Wilson K, Zhang X, Shinn P, Klumpp-Thomas C, McKnight C, Itkin Z, Chen L, Kazandijian D, Zhang J, Michalowski AM, Simmons JK, Keats J, Thomas CJ, Mock BA. Drug combinations identified by high-throughput screening promote cell cycle transition and upregulate Smad pathways in myeloma. Cancer Lett. 2023 Aug 1;568:216284. doi: 10.1016/j.canlet.2023.216284. Epub 2023 Jun 24. PMID: 37356470; PMCID: PMC10408729.
SEQUENCE No. (e.g., 1, 2, 3, etc.); […] (e.g., Cells, Incubation, Reagent, etc.); VALUE and DESCRIPTION.
1; Cells; 5 uL; white, solid bottom 1536-well Greiner assay plate.
2; Compounds; 23 nL; Kalypsis pin tool (Wako USA) equipped with a 1536-well pin head to transfer to the assay plates.
3; Incubation; 48 hours; 37C incubation.
4; Reagent;5uL; CellTiter Glo (Promega).
5; Detector; 425V; Luminescence; Viewlux PerkinElmer.
NOTES (numbers refer to Sequence numbers above)
1. The cell-based screening methods employed in this study were like those previously published. Briefly, the corresponding myeloma cell lines were screened in 1,536-well plates with 500 cells, 5-uL per well for inhibition of cell viability (assessed by measuring ATP levels with CellTiterGlo).
2. NCATS MIPE 4.0 library of approved and investigational drugs were added using the Kalypsis pin tool. Wells treated with DMSO only for 100% viability and media only for 0% viability were used as controls.
3. The assay plates were covered and incubated for 48 hours in a 37C, 5% CO2 incubator with controlled humidity.
4. After 48 hours, CellTilter-GloTM luminescent substrate mix (Promega) reagent was added to the assay plate and plates we incubated for 5 min at room temperature.
5. Signal was measured as median relative luminescence units on a ViewLux (PerkinElmer) multiplate reader.
[1] Heske CM, Davis MI, Baumgart JT, Wilson K, Gormally MV, Chen L, Zhang X, Ceribelli M, Duveau DY, Guha R, Ferrer M, Arnaldez FI, Ji J, Tran HL, Zhang Y, Mendoza A, Helman LJ, Thomas CJ. Matrix Screen Identifies Synergistic Combination of PARP Inhibitors and Nicotinamide Phosphoribosyltransferase (NAMPT) Inhibitors in Ewing Sarcoma. Clin Cancer Res. 2017 Dec 1;23(23):7301-7311. doi: 10.1158/1078-0432.CCR-17-1121. Epub 2017 Sep 12. PMID: 28899971; PMCID: PMC6636827.
Consider `O=c1c(-c2ccc(O)cc2)coc2cc(O)ccc12`, for which the Potency was 14.8 µM (active).
`NS(=O)(=O)c1cccc2c1C(=O)c1cccc(O)c1C2=O`: the Potency is 0.526 µM (active).
Turning to `O=C(N[C@@H](c1ccccc1)[C@@H]1CCCCN1)c1cccc(C(F)(F)F)c1Cl`, the Potency was 18.7 µM (active).
The same measure, in the same setting: to `CCS(=O)(=O)N1CC(CC#N)(n2cc(-c3ncnc4[nH]ccc34)cn2)C1` belongs 7.43 µM (active).
Same read-out and setting: under `CCC(=O)NC[C@H](Cc1ccc(OCCc2nc(-c3ccccc3)oc2C)cc1)NC(C)=CC(=O)c1ccc(C(F)(F)F)cc1` stands 18.7 µM (active); under `CO[C@@H](C(=O)N1Cc2[nH]nc(NC(=O)c3ccc(N4CCN(C)CC4)cc3)c2C1)c1ccccc1`, 6.62 µM (active); under `CCCCCCCCCCCC1=C(O)C(=O)C=C(O)C1=O`, 29.6 µM (active).
Same read-out and setting: under `O=C(NCc1ccncc1)C12C[C@H]3C[C@@H](C1)CC(c1ccc(Cl)cc1)(C3)C2` stands 18.7 µM (active).
As for `CCc1ccc(OCc2ccccc2C(=O)Nc2ccc3nc(C)cc(N)c3c2)cc1`, the Potency is 7.43 µM (active).
Turning to `COc1ccc(C2Sc3ccccc3N(CCN(C)C)C(=O)C2OC(C)=O)cc1` (stereo not given), the Potency is 10.5 µM (active).
As for `C[C@@H]1CCN(C(=O)CC#N)C[C@H]1N(C)c1ncnc2[nH]ccc12`, the Potency is 13.2 µM (active).
On to `CN1[C@@H]2CCC[C@@H]1CC(NC(=O)c1nn(C)c3ccccc13)C2` (stereo not given in full), for which the “viability, % of control” value was 179% (inactive).
For `CC1(C)CCC(CN2CCN(c3ccc(C(=O)NS(=O)(=O)c4ccc(NCC5CCOCC5)c([N+](=O)[O-])c4)c(Oc4cnc5[nH]ccc5c4)c3)CC2)=C(c2ccc(Cl)cc2)C1`, the Potency is 0.0148 µM (active).
For the compound `Nc1nc(F)nc2c1ncn2[C@@H]1O[C@H](COP(=O)(O)O)[C@@H](O)[C@H]1O`, the Potency was 23.5 µM (active).
As for `COc1ccc2c(Oc3ccc(NC(=O)c4c(C)n(CC(C)(C)O)n(-c5ccccc5)c4=O)nc3)ccnc2c1`, the Potency is 26.4 µM (active).
Consider `O=C(O)c1cc(O)c2c(c1)C(=O)c1cccc(O)c1C2=O`, for which the Potency was 48.1 µM (active).
For the compound `O=C1NC(=O)C(=Cc2cccc(C(F)(F)F)c2)S1`, the Potency is 26.4 µM (active).
In the case of `COc1ccc2c3c1OC1C[C@@H](O)C=C[C@@]31CCN(C)C2` (stereo not given in full), the Potency is 10.5 µM (active).
For the compound `O=C(O)C=Cc1ccc(O)c(O)c1`, the Potency was 18.7 µM (active).
Consider `CCOC(CN1C(=O)[C@](CC(=O)Nc2ccc(C)cc2)(NC(=O)Nc2ccc(C)cc2)c2ccccc21)OCC`, for which the Potency was 26.4 µM (active).
As for `CC(=O)O[C@]1(C(C)=O)CC[C@@H]2[C@@H]3C[C@H](C)C4=CC(=O)CC[C@]4(C)[C@H]3CC[C@@]21C`, the Potency is 16.6 µM (active).
Still for that read-out and setting: to `O=C1c2ccccc2-[n+]2ccc3c([nH]c4ccccc43)c21` belongs 1.05 µM (active); to `NC(=O)c1cccc2[nH]c(-c3ccc([C@H]4CCCN4)cc3F)nc12`, 20.9 µM (active).
On the same count and under the same terms, to `Oc1ccc(C2=Cc3ccc(O)cc3OC2)cc1` belongs 2.96 µM (active); to `COc1ccc2c(Oc3ccc(NC(=O)c4c(C)n(CC(C)(C)O)n(-c5ccccc5)c4=O)cc3F)ccnc2c1`, 23.5 µM (active).
Same read-out and setting: to `O=C(Nc1cc(Cl)cc2c1[nH]c1cnccc12)c1cccnc1` belongs 16.6 µM (active); to `CC(=O)Nc1ccc([C@H](C)C(=O)Nc2ncc(C(C)C)s2)cc1`, 0.743 µM (active); to `CC#CCn1c(N2CCC[C@@H](N)C2)nc2c1c(=O)n(Cc1nc(C)c3ccccc3n1)c(=O)n2C`, 26.4 µM (active).
In the case of `NS(=O)(=O)c1ccc(NC2=CC(=O)c3ccccc3C2=O)cc1`, the Potency was 4.69 µM (active).
For `CN1CCN(CCOc2cc(OC3CCOCC3)c3c(Nc4c(Cl)ccc5c4OCO5)ncnc3c2)CC1`, the Potency is 18.7 µM (active).
Take `O=C(O)CCC1CCC(c2cc(F)ccc2F)(S(=O)(=O)c2ccc(Cl)cc2)CC1` (stereo not given): the “viability, % of control” value was 175% (inactive).
Consider `O=c1cc(-c2ccc(O)cc2)oc2cc(O)cc(O)c12`, for which the Potency is 10.5 µM (active).
On the same count and under the same terms, to `CC(C)(C)C(=O)Oc1ccc2c(c1)nc(NC(=O)c1cccc([N+](=O)[O-])c1)n2CCCO` belongs 18.7 µM (active); to `Clc1ccc(C(c2ccc(Cl)cc2)n2cc[n+](CC(OCc3ccc(Cl)cc3Cl)c3ccc(Cl)cc3Cl)c2)cc1` (stereo not given), 14.8 µM (active).
On to `CC1(C)CCC[C@@]2(C)[C@@H]1CC[C@@]1(C)OC(=O)C[C@H]21`, for which the Potency was 23.5 µM (active).
Consider `CC(C)(C)NC(=O)Nc1cccc(Nc2ncc(F)c(NC(C)(C)CO)n2)c1`, for which the Potency is 3.72 µM (active).
As to `COc1cccc([C@@H](C)NCCCc2ccccc2Cl)c1`, the “viability, % of control” value is 146% (inactive).
Consider `CC1(C)CCC2=C(O1)c1ccccc1C(=O)C2=O`, for which the Potency was 18.7 µM (active).
On to `C[C@]12CCC3c4ccc(O)cc4CCC3C1CCC2=O` (stereo not given in full), for which the Potency is 0.0019 µM (active).
`CCOc1ccc(Nc2nc(-c3c(C)nc4ccccn34)cs2)cc1`: the Potency was 0.0026 µM (active).
